{"source": "PubChem BioAssay (NCI)", "note": "The panel holds about 83,000 compounds, 20% with a hit somewhere; the sample as a whole holds those more often.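 Testing used 96-well plates and a 48-hour single-concentration exposure. Example: -40 means 40% of the starting cells died.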 Activity calls are given as the source filed them. The calls were made as follows: active = growth percent below 10; inactive = the rest."}
{"test_system": "MDA-MB-468 breast", "assay": "NCI-60 one-dose screen, 48 h (100 = growth as untreated, 0 = no growth, -100 = all killed)", "conditions": "10 µM unless noted"}
{"compound": "Cc1c(Cl)cc(-n2c(=O)c3ccccc3c3ccccc3c2=O)cc1Cl", "growth": "128% (inactive)"}
{"compound": "CC(C)(C)[Si](C)(C)OC1[C@@H](CNC(=O)NC(=O)CCl)O[C@@H](n2cnc3c(N)ncnc32)[C@H]1O[Si](C)(C)C(C)(C)C", "note": "(some centres not stated)", "growth": "-2.45% (active)"}
{"compound": "COc1cccc(C(=O)NNc2nc(Cl)nc(Cl)n2)c1", "growth": "102% (inactive)"}
{"compound": "Cc1[nH]n(C(=O)c2ccncc2)c(=O)c1N=Nc1ccc(F)c(Cl)c1", "growth": "110% (inactive)"}
{"compound": "C=CCNc1ccc2c3c(cccc13)C(=O)N(N1C(=O)c3cccc4cccc(c34)C1=O)C2=O", "growth": "101% (inactive)"}
{"compound": "Cn1c([N+](=O)[O-])cnc1/C=C1\\Oc2ccc(Br)cc2C1=O", "growth": "13.1% (inactive)"}
{"compound": "Cc1ccc(S(=O)(=O)Nc2cccc(Cn3c(=O)[nH]c4ccc(Oc5ncccn5)cc4c3=O)c2)cc1", "growth": "39.6% (inactive)"}
{"compound": "CC(C)(C)OC(=O)NCCc1ccc(N=C=S)cc1", "growth": "60.6% (inactive)"}
{"compound": "CCCCOc1ccc(C(C)(C)c2ccc(OCCCC)cc2)cc1", "growth": "132% (inactive)"}
{"compound": "CON=C1C[C@]2(C[C@@H]3C[C@@H](C/C=C(\\C)C[C@@H](C)/C=C/C=C4\\CO[C@@H]5[C@H](O)C(C)=C[C@@H](C(=O)O3)[C@]45O)O2)O[C@H](/C(C)=C/C(C)C)[C@H]1C", "growth": "49% (inactive)"}
{"compound": "CCC1=C(c2ccc(OC)cc2)C(C)Oc2cc(OC(C)=O)ccc21", "note": "(configuration not stated)", "growth": "-14.1% (active)"}
{"compound": "C(=C\\c1n(Cc2ccc3ccccc3c2)c(-c2ccccc2)c(-c2ccccc2)[n+]1Cc1ccc2ccccc2c1)/c1ccccc1", "growth": "-70.8% (active)"}
